Drawing on PubChem BioAssay (EPA / NIEHS), this text covers outcome and AC50 for 19 molecules.

Test [1] is described as follows: ATG_GLI_CIS: Attagene CIS-FACTORIAL HepG2 Assay for human Zinc Finger Protein GLI1 (AID 2282945). The conditions noted are these: HepG2, Attagene cis-factorial reporter mRNA, GLI element; actives raise or lower the signal. Summed up: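 Transiently transfected HepG2 cells report endogenous transcription factor activity via cis-element-driven reporter units. After 24 h compound exposure, reporter mRNA was measured by RT-PCR with capillary electrophoresis; bidirectional fitting against DMSO baseline.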

Test [2] deals with Bile acid receptor (Homo sapiens) (UniProt Q96RI1). In words: ATG_IR1_CIS: Attagene CIS-FACTORIAL HepG2 Assay for human Nuclear Receptor Subfamily 1 Group H Member 4 (NR1H4), IR1 submotif (AID 2282946). The following applies: IR1 reporter transcription, actives raise or lower the signal. The method in brief: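 Fluorescence of capillary-separated, HpaI-digested RT-PCR reporter products gave IR1-element mRNA induction in HepG2 cells 24 h after dosing. Endogenous transcription factors drove the cis-regulated reporters; activity was fitted bidirectionally against DMSO.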
Sequence of Bile acid receptor (Homo sapiens) (Q96RI1 whole entry, looked up): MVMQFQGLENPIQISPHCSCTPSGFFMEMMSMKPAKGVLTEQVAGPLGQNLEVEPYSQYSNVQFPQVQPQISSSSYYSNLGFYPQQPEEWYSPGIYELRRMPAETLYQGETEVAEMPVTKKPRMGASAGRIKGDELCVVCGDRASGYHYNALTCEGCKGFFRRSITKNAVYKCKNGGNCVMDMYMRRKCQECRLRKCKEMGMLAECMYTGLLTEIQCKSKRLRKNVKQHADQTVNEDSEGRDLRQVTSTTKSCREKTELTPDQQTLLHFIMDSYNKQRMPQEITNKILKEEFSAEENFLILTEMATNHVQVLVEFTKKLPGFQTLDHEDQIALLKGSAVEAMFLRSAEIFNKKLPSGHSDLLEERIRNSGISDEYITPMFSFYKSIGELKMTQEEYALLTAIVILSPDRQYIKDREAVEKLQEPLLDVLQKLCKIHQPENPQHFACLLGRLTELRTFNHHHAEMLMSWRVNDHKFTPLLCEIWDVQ

Test [3] is described as follows: ATG_GRE_CIS: Attagene CIS-FACTORIAL HepG2 Assay for human Glucocorticoid Response Elements (GRE) (AID 2282947). The conditions noted are these: HepG2 GRE cis-reporter, Attagene multiplex mRNA; actives raise or lower the signal. Summed up:
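Fluorescence intensity of reporter-specific cDNA fragments, separated by capillary electrophoresis, provides the signal. Constructs carry cis-regulating promoters in transiently transfected HepG2 liver cells; 24 h incubation; fitting is bidirectional against DMSO.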

Test [4] can be described thus: ATG_ISRE_CIS: Attagene CIS-FACTORIAL HepG2 Assay for human Interferon Regulatory Factor 1 (IRF1) binding to an Interferon-Stimulated Response Element (ISRE) (AID 2282948). The conditions noted are these: HepG2 ISRE cis-reporter (Attagene), mRNA transcription readout; actives raise or lower the signal. The method in brief: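 Endogenous transcription factor activity read as reporter transcript abundance via RT-PCR and capillary electrophoresis. HepG2 cells transiently transfected, 24 h chemical exposure. Gain or loss fitted against DMSO baseline.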

A short description of test [5]: ATG_M_32_CIS: Attagene CIS-FACTORIAL HepG2 Assay for M32 Transcription Factor (Internal Marker) (AID 2282949).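 Note: background control marker of the multiplexed CIS panel rather than a real target.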 The conditions noted are these: HepG2 Attagene cis-factorial M32 reporter, mRNA; actives raise or lower the signal. Summed up: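 HepG2 transfectants (cis-regulated reporter transcription units) dosed 24 h. Reporter mRNA by RT-PCR plus CE, analysed as gain or loss relative to DMSO.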

The nature of test [6]: ATG_M_06_CIS: Attagene CIS-FACTORIAL HepG2 Assay for M06 Transcription Factor (Internal Marker) (AID 2282950). The conditions noted are these: HepG2 Attagene CIS-FACTORIAL M06 internal marker reporter; actives raise or lower the signal. Summed up:
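One of many multiplexed endpoints: HepG2 reporter mRNA after 24 h dosing, detected by RT-PCR and capillary electrophoresis fluorescence; gain or loss of signal analysed against DMSO.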

Test [7] has as its target Hypoxia-inducible factor 1-alpha (Homo sapiens) (UniProt Q16665). Kind of test: ATG_HIF1a_CIS: Attagene CIS-FACTORIAL HepG2 Assay for human Hypoxia Inducible Factor 1 (HIF1A) (AID 2282951). The following applies: HepG2 Attagene cis-factorial HIF1a reporter transcription; actives raise or lower the signal. Summed up:
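Cis-element reporter constructs were transiently transfected into HepG2 cells, which were treated for 24 h; reporter RNA was reverse-transcribed, amplified, labelled and resolved by capillary electrophoresis.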

Test [8] has as its target Hepatocyte nuclear factor 6 (Homo sapiens) (UniProt Q9UBC0). Kind of test: ATG_HNF6_CIS: Attagene CIS-FACTORIAL HepG2 Assay for human Hepatocyte Nuclear Factor 6 (HNF6) (AID 2282952). The following applies: HepG2 Attagene cis-factorial HNF6 reporter transcription; actives raise or lower the signal. Summed up:
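First, HepG2 cells were transfected with the multiplexed cis reporter library and dosed with chemical for 24 h. Next, RNA was reverse-transcribed, PCR-amplified and fluorescently labelled. Finally, HpaI-digested fragments were read by capillary electrophoresis.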

For test [9], the target named is Heat shock factor protein 1 (Homo sapiens) (UniProt Q00613). Kind of test: ATG_HSE_CIS: Attagene CIS-FACTORIAL HepG2 Assay for human Heat Shock Transcription Factor 1 (HSE) (AID 2282953). The conditions noted are these: HepG2 HSE cis-reporter, Attagene RNA transcription; actives raise or lower the signal. Summed up:
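Using HepG2 with transfected cis-driven reporter constructs, compound effects on endogenous factor activity are scored as reporter mRNA change at 24 h. Detection: RT-PCR, HpaI digestion, capillary electrophoresis; bidirectional fitting to DMSO.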

A short description of test [10]: ATG_MRE_CIS: Attagene CIS-FACTORIAL HepG2 Assay for human Metal Responsive Element (MRE) (AID 2282954). The following applies: HepG2 MRE cis-reporter transcription, Attagene multiplex; actives raise or lower the signal. Summed up:
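Measured here is mRNA induction from an MRE cis-element reporter in HepG2 after 24 h, quantified by fluorescence of labelled RT-PCR products on capillary electrophoresis; gain- and loss-of-signal fits use DMSO as baseline.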

More than one record can exist for a structure, and the calls need not agree. Activity calls are given as the source filed them. Rule for the calls: active = hit-call score of the fitted dose curve at least 0.9, where 1 is the maximum; inactive = score below 0.9.

Sequence of Hypoxia-inducible factor 1-alpha (Homo sapiens) (Q16665 whole entry, looked up): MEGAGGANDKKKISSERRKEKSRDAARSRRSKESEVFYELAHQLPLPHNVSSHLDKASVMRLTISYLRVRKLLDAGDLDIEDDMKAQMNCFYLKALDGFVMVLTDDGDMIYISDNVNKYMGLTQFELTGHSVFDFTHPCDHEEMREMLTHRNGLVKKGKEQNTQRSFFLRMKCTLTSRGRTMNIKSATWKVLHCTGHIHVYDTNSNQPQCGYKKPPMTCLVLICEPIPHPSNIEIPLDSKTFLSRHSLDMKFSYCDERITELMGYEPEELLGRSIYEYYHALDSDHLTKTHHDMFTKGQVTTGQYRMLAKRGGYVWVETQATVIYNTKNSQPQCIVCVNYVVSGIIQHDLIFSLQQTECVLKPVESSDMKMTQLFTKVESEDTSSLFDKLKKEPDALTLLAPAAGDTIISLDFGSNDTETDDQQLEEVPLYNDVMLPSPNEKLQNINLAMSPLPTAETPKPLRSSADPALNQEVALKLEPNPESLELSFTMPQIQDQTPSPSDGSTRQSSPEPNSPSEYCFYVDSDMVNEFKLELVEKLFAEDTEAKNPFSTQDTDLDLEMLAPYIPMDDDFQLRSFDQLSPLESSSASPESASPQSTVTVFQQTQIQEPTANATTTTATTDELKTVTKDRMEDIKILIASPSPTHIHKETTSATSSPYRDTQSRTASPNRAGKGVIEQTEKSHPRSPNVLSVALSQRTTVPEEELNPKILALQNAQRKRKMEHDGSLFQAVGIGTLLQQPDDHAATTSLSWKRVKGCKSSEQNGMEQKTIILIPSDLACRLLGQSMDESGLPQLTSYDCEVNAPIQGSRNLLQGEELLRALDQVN
Sequence of Heat shock factor protein 1 (Homo sapiens) (Q00613 whole entry, looked up): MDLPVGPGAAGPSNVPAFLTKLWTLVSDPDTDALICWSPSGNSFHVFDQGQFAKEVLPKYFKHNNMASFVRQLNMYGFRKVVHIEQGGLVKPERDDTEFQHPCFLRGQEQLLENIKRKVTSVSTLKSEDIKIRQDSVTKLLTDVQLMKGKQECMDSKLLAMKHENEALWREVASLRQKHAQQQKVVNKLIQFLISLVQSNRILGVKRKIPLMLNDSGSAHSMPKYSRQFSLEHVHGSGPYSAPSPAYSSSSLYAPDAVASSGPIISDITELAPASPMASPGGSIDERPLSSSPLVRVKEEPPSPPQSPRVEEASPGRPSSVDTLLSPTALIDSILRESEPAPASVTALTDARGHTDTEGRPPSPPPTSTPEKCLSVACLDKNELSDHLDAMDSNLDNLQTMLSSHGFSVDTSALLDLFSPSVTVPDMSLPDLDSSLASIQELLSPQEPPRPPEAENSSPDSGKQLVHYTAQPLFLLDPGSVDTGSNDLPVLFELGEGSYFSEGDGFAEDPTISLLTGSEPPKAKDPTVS
Sequence of Hepatocyte nuclear factor 6 (Homo sapiens) (Q9UBC0 whole entry, looked up, the tested form may be a part): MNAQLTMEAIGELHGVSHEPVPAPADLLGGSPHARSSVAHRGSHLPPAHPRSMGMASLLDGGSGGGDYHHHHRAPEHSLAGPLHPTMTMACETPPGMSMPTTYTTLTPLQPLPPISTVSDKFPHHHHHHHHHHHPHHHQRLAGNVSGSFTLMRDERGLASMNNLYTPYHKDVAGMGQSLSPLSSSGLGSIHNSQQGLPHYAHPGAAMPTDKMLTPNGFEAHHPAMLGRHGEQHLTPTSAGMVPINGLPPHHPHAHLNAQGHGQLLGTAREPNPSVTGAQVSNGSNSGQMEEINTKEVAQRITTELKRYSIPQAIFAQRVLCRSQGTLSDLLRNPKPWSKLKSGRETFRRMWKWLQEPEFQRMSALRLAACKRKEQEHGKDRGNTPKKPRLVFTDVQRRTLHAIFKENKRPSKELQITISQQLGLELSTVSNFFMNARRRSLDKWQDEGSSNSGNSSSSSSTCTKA

The AC50 is the concentration giving half of the maximal activity seen. For `CC(C)(C)c1ccc(O)c(C(C)(C)C)c1`, the molecule was called inactive in test [1], in test [3], in test [4], in [5], in [6] and in test [7]. Besides, the molecule was called inactive in test [8], in [9] and in test [10]. Also, in test [2], the AC50 is 5.79 µM (active).

For `OCCC(F)(F)C(F)(F)C(F)(F)C(F)(F)C(F)(F)C(F)(F)F`, the call in test [1], in [2], in test [3], in test [4], in test [5] and in test [6] was inactive. Moreover, the call in [7], in test [8], in test [9] and in [10] was inactive. Moreover, the AC50 was 187 µM (active) in [2]; 133 µM (active) in test [3]; 100 µM (active) in test [4]; 100 µM (active) in test [5]; 100 µM (active) in test [9]; 147 µM (active) in test [10].

In the case of `c1ccc2c(c1)ccc1ccccc12`, the molecule was classed as inactive in test [1], in test [2], in test [3], in test [4], in [5] and in test [6]. For the same molecule, the result in [8], in test [9] and in test [10] was inactive. Also, the AC50 in test [7] was 26.9 µM (active).

Consider `CC(O)CO` (stereo unspecified), for which the call in test [1], in [2], in test [3], in test [4], in test [5] and in test [6] was inactive. The result in test [7], in [8], in test [9] and in [10] was inactive.

As to `CCc1ccc(CCOc2ccc(CC3SC(=O)NC3=O)cc2)nc1` (stereo unspecified), the outcome in [1], in test [3], in test [4], in test [5], in [6] and in test [7] was inactive. For the same molecule, the molecule was classed as inactive in test [8], in test [9] and in test [10].

Take `CN1CCC[C@H]1c1cccnc1`: the outcome in test [1], in test [4], in test [5], in test [6], in test [8] and in [10] was inactive.

With `C#C[C@]1(O)CC[C@H]2[C@@H]3CCC4=CC(=O)CC[C@@H]4[C@H]3CC[C@@]21C`, the result in test [1], in [3], in test [4], in test [5], in test [6] and in test [9] was inactive. Besides, in test [10], the result was inactive.

For the molecule `COCC(C)O` (stereo unspecified), the molecule was classed as inactive in test [1], in test [3], in test [4], in test [5], in test [6] and in test [7]. Further, the molecule was classed as inactive in [8] and in test [10].

On to `O=C(OCCOCCOC(=O)c1ccccc1)c1ccccc1`, for which the molecule was classed as inactive in test [1], in test [2], in test [3], in [4], in test [5] and in test [6]. Moreover, the call in [7], in test [8], in [9] and in test [10] was inactive.

On to `NCC(F)(F)C(F)(F)C(F)(F)C(F)(F)C(F)(F)C(F)(F)C(F)(F)F`, for which the outcome in test [1], in [2], in test [3], in test [4], in [5] and in test [6] was inactive. For the same molecule, the molecule was classed as inactive in [7], in test [8], in test [9] and in test [10].

Take `C[C@@H]1C[C@H]2[C@@H]3CCC4=CC(=O)C=C[C@]4(C)[C@@]3(F)[C@@H](O)C[C@]2(C)[C@@]1(O)C(=O)COP(=O)(O)O`: the call in test [1], in test [4], in test [5], in test [6], in test [7] and in test [8] was inactive. For the same molecule, the call in test [9] and in [10] was inactive. Further, in test [3], the AC50 was 77.6 nM (active) [middle of 4 runs].

For the molecule `O=C(/C=C/c1ccc(O)cc1)CC(=O)/C=C/c1ccc(O)cc1`, the molecule was classed as inactive in test [1], in [3], in test [5], in [6], in test [7] and in test [8]. Besides, the AC50 in test [2] was 29 µM (active); in [4] it was 8.84 µM (active); in test [9], 20.3 µM (active); in test [10], 10.8 µM (active).

In the case of `O=C(O)c1ccccc1C(c1ccc(O)cc1)c1ccc(O)cc1`, the outcome in test [1], in test [3], in test [4], in test [5], in test [6] and in test [7] was inactive. Besides, the molecule was classed as inactive in test [8], in test [9] and in test [10].

Turning to `Cc1oc(-c2ccccc2)nc1CCOc1ccc(C[C@H](Nc2ccccc2C(=O)c2ccccc2)C(=O)O)cc1`, the call in test [1], in [3], in [4], in [5], in test [6] and in test [8] was inactive. For the same molecule, the AC50 in test [2] was 11 µM (active); in [7], 17.6 µM (active); in test [9], 17.6 µM (active); in [10], 20.8 µM (active).

With `CCC(C)(C)C1CCC(O)CC1` (stereo unspecified), the molecule was classed as inactive in test [1], in test [4], in test [5], in [6], in test [7] and in test [8]. Also, the call in test [9] and in [10] was inactive.

In the case of `Cc1cc(CCN2CCN(c3nsc4ccccc34)CC2)cc2c1NC(=O)CC2(C)C`, the molecule was called inactive in [1], in test [2], in test [3], in test [5], in test [6] and in test [7]. The call in [8] and in [9] was inactive. The AC50 was 8.79 µM (active) in [4] and 13.3 µM (active) in [10].

`CCCCCCCCCCCCc1ccccc1S(=O)(=O)O`: the result in [1], in test [2], in test [3], in test [4], in test [5] and in test [6] was inactive. The result in [7], in test [8], in test [9] and in test [10] was inactive.

As to `CCCOc1sc(C(=O)N2CCC(c3cc(CN)ccc3F)CC2)c(C)c1Br`, the molecule was called inactive in [1], in test [3], in test [4], in test [5], in test [6] and in test [8]. The outcome in test [9] and in test [10] was inactive. Moreover, the AC50 was 1.12 µM (active) in test [2] and 3.7 µM (active) in test [7].

On to `Cc1ccc(S(=O)(=O)O)c(C)c1`, for which the molecule was called inactive in test [1], in test [3], in test [4], in test [5], in [6] and in test [7]. Also, the molecule was called inactive in test [8], in test [9] and in test [10].
